Screening data deposited in PubChem BioAssay by several laboratories.
Compounds with a hit are over-represented: about 5.9% of the library has one in this group of screens.
LANA-H2B inh – blocks KSHV LANA binding to histone H2A/H2B; cell-free LANA-H2A/H2B peptide, fluorescence polarization; inhibition, % (concentration not given with the values); actives 0.6% (n = 320,000); AID 2629; in the data active = inhibition mostly above about 10%, no sharp cut-off; inactive = mostly below about 6.7%
ABHD5-PLIN5 inh – inhibitors of human ABHD5-perilipin-5 interaction; Q00G26+Q8WTS1; Split G. princeps luciferase complementation, luminescence, 4 h; inhibition, % at 4 µM; actives 0.78% (n = 360,000);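 active = inhibition above the mean inhibition across every tested compound plus 3 SD, cut at about 22% in these data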
rCAG RNA binder – molecules binding r(CAG) RNA repeats. r(CAG) RNA repeat, TO-PRO-1 dye displacement fluorescence. inhibition, % at 3 µM. actives 1.3% (n = 370,000). AID 651821;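 active = inhibition above the plate cutoff, the mean of all test compounds on that plate plus 3 SD, cut at about 35% in these data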;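 note: higher means more dye released from RNA so lower well fluorescence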
PRMT1 FP inh – PRMT1 (human) inhibition, primary screen; Q99873; recombinant PRMT1, activity-based probe fluorescence polarization; inhibition, % at 2.79 µM; actives 1.3% (n = 370,000);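 active = inhibition above about 21% made by adding two undisclosed values, limit read from the data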
Target sequence (Q99873 whole entry, looked up): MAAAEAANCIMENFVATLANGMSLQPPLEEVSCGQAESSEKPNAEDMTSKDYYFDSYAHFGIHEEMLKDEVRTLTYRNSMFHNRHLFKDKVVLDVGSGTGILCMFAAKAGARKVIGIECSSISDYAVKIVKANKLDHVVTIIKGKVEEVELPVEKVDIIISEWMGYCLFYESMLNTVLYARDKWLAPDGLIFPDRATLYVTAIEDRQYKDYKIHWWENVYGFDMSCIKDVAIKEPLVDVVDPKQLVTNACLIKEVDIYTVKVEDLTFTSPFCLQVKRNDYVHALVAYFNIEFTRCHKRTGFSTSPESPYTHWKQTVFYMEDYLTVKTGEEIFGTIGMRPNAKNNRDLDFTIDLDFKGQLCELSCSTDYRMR
ALR inh – inhibitors of human sulfhydryl oxidase ALR; P55789; purified ALR, DTT oxidation, H2O2 HRP-luminol luminescence; inhibition, % (no concentration beside the values); actives 3.8% (n = 290,000); AID 485317;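 active = mean replicate inhibition above about 79%, with every replicate also reaching it, limit read from the data; inconclusive = only one of the two criteria met; inactive = mean below limit and not every replicate reaching it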
Rtt109 Vps75 – inhibitors of Candida albicans Rtt109/Vps75 histone acetyltransferase | AID 540336 | inhibition, % at 34.9 µM | actives 0.16% (n = 330,000) | purified Rtt109/Vps75, ThioGlo CoA-SH fluorescence, 4 h | Q5AAJ8;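 active = inhibition of at least 50% in every replicate; inconclusive = best replicate reaches 50% inhibition but some replicates fall short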
Target sequence (Q5AAJ8 whole entry, looked up): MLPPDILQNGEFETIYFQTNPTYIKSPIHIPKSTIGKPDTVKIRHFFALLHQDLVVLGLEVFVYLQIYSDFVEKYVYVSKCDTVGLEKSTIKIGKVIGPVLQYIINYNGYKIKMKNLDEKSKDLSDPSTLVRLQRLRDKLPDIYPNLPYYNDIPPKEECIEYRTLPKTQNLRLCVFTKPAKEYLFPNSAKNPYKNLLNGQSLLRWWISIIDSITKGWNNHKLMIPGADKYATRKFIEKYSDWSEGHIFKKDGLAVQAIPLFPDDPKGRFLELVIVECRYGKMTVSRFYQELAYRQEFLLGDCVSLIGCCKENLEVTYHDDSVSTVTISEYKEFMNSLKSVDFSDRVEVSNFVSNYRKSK
rCAG binder conf – r(CAG) RNA repeat binding, confirmation; shares compounds with rCAG RNA binder; TO-PRO-1 dye displacement fluorescence; inhibition, % at 3 µM; actives 70% (n = 4,300); AID 652065;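 active = inhibition above a per-plate cutoff, the mean inhibition of sample wells plus 3 SD, cut at about 35% in these data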;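 note: loss of TO-PRO-1 fluorescence as compound displaces dye from 1x1 AA loop RNA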
dCAG dye counter – counter-screen for rCAG RNA binders: DNA CAG dye complex inhibitors; shares compounds with rCAG RNA binder; d(CAG) DNA oligo TO-PRO-1 dye displacement, fluorescence; inhibition, % at 3 µM; actives 94% (n = 4,300); AID 652068;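 active = inhibition above its plate's cutoff, the mean test-well inhibition plus 3 SD, cut at about 4.8% in these data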;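 note: hits displace the dye from DNA and so lower well fluorescence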
DNA CAG DR – disrupts DNA CAG TO-PRO-1 complex in dose response; shares compounds with rCAG RNA binder; DNA CAG/GTC duplex TO-PRO-1 dye displacement fluorescence; IC50, µM; actives 20% (n = 250); AID 686960; in the data active = IC50 below about 10 µM
Each line names hits and unclear results; the compound was inactive in the other large screens (follow-up assays come after a bar, where shown).

CCOC(=O)c1c(C)[nH]c(C(=O)OCC(O)=C(C#N)c2nc3ccccc3[nH]2)c1C	rCAG RNA binder 42 (no result: LANA-H2B inh, ALR inh) | rCAG binder conf inactive | dCAG dye counter 14
CCN(CC)S(=O)(=O)c1ccc(S(=O)(=O)Nc2ccc3c(c2)oc2ccccc23)cc1	rCAG RNA binder 56.5 | rCAG binder conf 51.3 | dCAG dye counter 18.1
O=C(CNC(=O)C(c1ccccc1)c1ccccc1)N/N=C/c1ccc(O)c([N+](=O)[O-])c1	rCAG RNA binder 44.2 | rCAG binder conf inactive | dCAG dye counter 4.7
CCOC(=O)c1c(Nc2ccc(Cl)cc2)sc(/C=C2\C=Nc3ccccc32)c1O	none
CN=C1S/C(=C/c2cc(C)n(-c3ccc(Cl)cc3F)c2C)C(=O)N1C	none (no result: LANA-H2B inh, ABHD5-PLIN5 inh, rCAG RNA binder, ALR inh, Rtt109 Vps75)
Cc1ccc(-c2[nH]c(-c3ccc(C(=O)O)cc3)nc2-c2ccccc2)cc1	rCAG RNA binder 70.0, ALR inh 99.3 | rCAG binder conf 58.3 | dCAG dye counter 18.4
Cc1ccc(S(=O)(=O)N(CC(=O)Nc2ccccc2C(=O)O)c2cccc(Cl)c2C)cc1	rCAG RNA binder 78, ALR inh 97 | rCAG binder conf 82 | dCAG dye counter 52
CC1(c2ccc(Cl)cc2)NC(=O)N(CC(=O)N2CCN(C(=O)c3cccs3)CC2)C1=O (stereo not drawn)	none (no result: LANA-H2B inh, ALR inh, Rtt109 Vps75)
Cc1ccc(-n2c(SC/C=C/c3ccccc3)nnc2-c2cccs2)cc1	none (no result: LANA-H2B inh, ABHD5-PLIN5 inh, ALR inh, Rtt109 Vps75)
CCOC(=O)C1CCN(S(=O)(=O)c2cccc(-c3cn4cccc(C)c4n3)c2)CC1	none
Cc1ccc(Nc2nnc(SCC(O)=C(C#N)c3nc4ccccc4[nH]3)s2)c(C)c1	rCAG RNA binder 57 (no result: LANA-H2B inh, ALR inh) | rCAG binder conf 45 | dCAG dye counter 21
C=CCn1c(NC(=O)c2ccccc2Cl)c(C#N)c2nc3ccccc3nc21	rCAG RNA binder 68.5 | rCAG binder conf 66.7 | dCAG dye counter 29.3
CCCn1nc([N+](=O)[O-])c(C(C#N)c2nc3ccccc3o2)c(Cl)c1=O (stereo not drawn)	rCAG RNA binder 80, PRMT1 FP inh 22 (no result: ALR inh) | rCAG binder conf 77 | dCAG dye counter 37
Cc1cc(Br)cn2c(Cc3ccccc3C(F)(F)F)c(-c3cccc(Br)c3)nc12	rCAG RNA binder 47 (no result: LANA-H2B inh, ALR inh, Rtt109 Vps75) | rCAG binder conf inactive | dCAG dye counter inactive
Cc1onc(-c2ccccc2)c1C(=O)NC(=S)NNC(=O)c1cc(-c2ccc(F)cc2)n[nH]1	rCAG RNA binder 68 | rCAG binder conf 71 | dCAG dye counter 31 | DNA CAG DR inactive
CC(C)(C)c1ccc(S(=O)(=O)NC(=O)C2(C)CCN2C(=O)CC2CCCCC2)cc1 (stereo not drawn)	rCAG RNA binder 44 (no result: LANA-H2B inh, ALR inh, Rtt109 Vps75) | rCAG binder conf inactive | dCAG dye counter 5.3
Cn1c(=O)[nH]c(=O)c2c1nc(N1CCOCC1)n2CC(O)COc1ccccc1 (stereo not drawn)	none
COc1cccc(Cn2cc(COC(=O)N3CCOCC3)nn2)c1	none (no result: LANA-H2B inh, ABHD5-PLIN5 inh, ALR inh, Rtt109 Vps75)
COC(=O)c1c(-n2c(C)cc(C=O)c2C)sc2c1CCCC2	none
O=C(CSCc1ccccc1)N1CCN(c2cccc(C(F)(F)F)c2)CC1	none
CC(=O)Oc1cc(C)c(Cl)c2c(OC(C)=O)cc(C(C)=O)c(O)c12	rCAG RNA binder 40.2, PRMT1 FP inh 24.1 (no result: LANA-H2B inh, ABHD5-PLIN5 inh, ALR inh, Rtt109 Vps75) | rCAG binder conf inactive | dCAG dye counter 6.8
C#CCNC(=O)C[C@H]1C[C@@]2(C(=O)OC)C(=C[C@H](C3CCCC3)O[C@@H]2C)N(Cc2cccc3ccccc23)C1=O	none (no result: LANA-H2B inh, ABHD5-PLIN5 inh, ALR inh, Rtt109 Vps75)
Cc1[nH]n(C(N)=S)c(=O)c1C(c1ccccc1)C(C#N)C#N (stereo not drawn)	none
c1ccc(Sc2ccccn2)cc1	none (no result: Rtt109 Vps75)
Fc1cccc(Cc2c(-c3cccc(Br)c3)nc3ccc(Br)cn23)c1	rCAG RNA binder 55 (no result: LANA-H2B inh, ALR inh, Rtt109 Vps75) | rCAG binder conf inactive | dCAG dye counter inactive
CCOc1ccc(NS(=O)(=O)c2ccc(C(=O)NNC(=O)c3ccccc3O)cc2)cc1	rCAG RNA binder 35 | rCAG binder conf inactive | dCAG dye counter inactive
O=C(N[C@H](C(=O)N1CCC[C@H]1C(=O)NC1CCCC1)C1CCCCC1)c1nccs1	none (no result: LANA-H2B inh, ABHD5-PLIN5 inh, ALR inh, Rtt109 Vps75)
Cc1[nH]n(-c2ncc(-c3ccccc3)s2)c(=O)c1C(c1ccc(Br)cc1)C(C#N)C#N (stereo not drawn)	rCAG RNA binder 57 (no result: Rtt109 Vps75) | rCAG binder conf 80 | dCAG dye counter 50
COc1ccc(C(=O)N2CCCCC2c2cc(C(=O)Nc3cccc(C#N)c3)no2)cc1 (stereo not drawn)	none (no result: LANA-H2B inh, ALR inh, Rtt109 Vps75)
Cc1ccc(-n2nc3ccc(NC(=O)/C=C/c4ccco4)cc3n2)cc1	rCAG RNA binder 38 | rCAG binder conf inactive | dCAG dye counter 11
O=C1/C(=C\c2cccc([N+](=O)[O-])c2O)SC(=S)N1Cc1ccccc1	rCAG RNA binder 37 | rCAG binder conf 93 | dCAG dye counter 78
Cc1ccc(C(=O)Nc2ccc(S(=O)(=O)Nc3cnc4ccccc4n3)cc2)cc1	rCAG RNA binder 43 | rCAG binder conf inactive | dCAG dye counter 12
COc1cc(/C=C/c2ccc3cccc([N+](=O)[O-])c3n2)ccc1OCC(=O)O	rCAG RNA binder 48 | rCAG binder conf 47 | dCAG dye counter 13
O=C(N=Nc1c(O)[nH]c2ccccc12)c1cccs1	none (no result: Rtt109 Vps75)
COCCCNc1nc2ccccc2nc1NS(=O)(=O)c1cccc(Cl)c1	rCAG RNA binder 38 | rCAG binder conf inactive | dCAG dye counter 6.7
O=C(CNC(=O)c1ccccc1Br)N/N=C/c1ccco1	none
O=C(O)c1cc(OCc2ccccc2)cc(OCc2ccccc2)c1	rCAG RNA binder 43 | rCAG binder conf 40 | dCAG dye counter 8.0
Cc1ccc2nc(-c3ccc(NC(=O)CSc4nccc(=O)[nH]4)cc3)sc2c1	rCAG RNA binder 40 | rCAG binder conf 71 | dCAG dye counter 33 | DNA CAG DR inactive
O=C(O)CCn1cc(/C=C\C(=O)c2ccc(Cl)cc2)c(-c2cccc(Br)c2)n1	rCAG RNA binder 63.3, ALR inh inconclusive | rCAG binder conf 82.4 | dCAG dye counter 44.7
Clc1ccc2c(c1)[C@H]1OCC[C@H]1[C@@H](c1ccco1)N2	none
COc1cc(C(=O)Nc2ccc(S(=O)(=O)Nc3cnc4ccccc4n3)cc2)cc(OC)c1OC	rCAG RNA binder 40 | rCAG binder conf inactive | dCAG dye counter 6.8
O=C(c1cc2ccccc2o1)N1CCCCCC1	none (no result: Rtt109 Vps75)
